Most compounds without a hit are left out; they make up all but 6.1% or so of the library.
TGFb SMAD3 inh: inhibitors of TGF-b signaling | Potency, µM (doses to about 46.1 µM), inactives show at the highest dose activity, negative = inhibition, actives largely listed as inhibitors | 410,000 compounds, 1.2% hits | AID 588855 | HepG2 CAGA-GFP TGF-b/SMAD3 reporter, GFP fluorescence, 18 h; TGF-beta stimulated, 500 pg/mL final; further: on the % scale 0 is the no-effect control and ±100 the full control effect; nearly all actives have a fitted effect of over 65% in size
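HEPG2 CAGA-GFP, 1000 cells/well; 2 h settle, 37 C; cpd via pin tool; TGF-b 500 pg/mL final; 18 h, 37 C; GFP imaging ex488/em500-530; %Activity normalised to -TGF-b and +DMSO controls; CRC fit, curve class.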
HepG2 viability: HepG2 cytotoxicity, counter-screen for TGF-b inhibitors; 410,000 compounds, 0.76% hits; Potency, µM (titrated, usually from 46.1 µM), for the others: at the highest dose activity change, negative = cytotoxicity, actives largely listed as cytotoxic; AID 588856; HepG2 CAGA-GFP viability, ATP luminescence, 18 h
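CellTiter-Glo luminescence gave cytotoxicity after 18 hours at 37 degrees C. The cells were HepG2 CAGA-GFP in 1% FBS DMEM, stimulated with 500 pg/mL TGF-beta after compound addition. %Activity was normalised to no-cell wells (complete cell-killing) and DMSO (no toxicity), and curves were fitted and classified.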
ATXN2 expr inh: ATXN2 expression inhibition | HEK-293 ATXN2-luciferase reporter, luminescence, 24 h | Potency, µM (top dose mostly 57 µM), inactives show at the highest dose activity change, negative = inhibition, most hits filed as inhibitors | 360,000 compounds, 0.72% hits; further: on the % scale 0 is the no-effect control and ±100 the full control effect; nearly all actives have a fitted effect of over 55% in size
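ATXN2-luciferase reporter cells (luciferase flanked by upstream and downstream ATXN2 gene portions) were treated 24 h at 37 °C with compounds at up to 57 uM. SteadyGlo luminescence gave expression; GF-AFC fluorescence gave viability.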
ATXN viability: reduces viability in counter-screen for ATXN expression inhibitors | S2 cells (HEK-293 line with an ATXN2-luciferase reporter) viability, CellTiter-Fluor protease fluorescence, 24 h | Potency, µM (titrated, usually from 56.7 µM), most hits filed as cytotoxic | 400,000 compounds, 0.49% hits | AID 651635; further: nearly all actives have a fitted effect of over 40% in size
Gal4-VP16 FLuc: counter-screen for ROR gamma inhibitors: Gal4-VP16 reporter; Drosophila S2 Gal4-VP16 UAS-luciferase, luminescence, 20 h; 310,000 compounds, 3.5% hits; Potency, µM (series often up to 53.6 µM), inactives show at the highest dose activity, negative = inhibition, hits mostly inhibitors;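 further: Gal4-VP16 expression switched on by copper sulfate through the metallothionein promoter; on the % scale 0 is the no-effect control and ±100 the full control effect; nearly all actives have a fitted effect of over 50% in size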
RORgamma inh: ROR gamma (mouse) transcription inhibition; P51450; Drosophila S2 Gal4-RORgamma UAS-luciferase reporter, 20 h; Potency, µM (highest dose often 53.6 µM), for inactives: at the top dose activity change, negative = inhibition, usual class: inhibitors; 310,000 compounds, 5.4% hits; further: on the % scale 0 is the no-effect control and ±100 the full control effect; nearly all actives have a fitted effect of over 60% in size
Target sequence (P51450 whole entry, looked up, the tested form may be a part): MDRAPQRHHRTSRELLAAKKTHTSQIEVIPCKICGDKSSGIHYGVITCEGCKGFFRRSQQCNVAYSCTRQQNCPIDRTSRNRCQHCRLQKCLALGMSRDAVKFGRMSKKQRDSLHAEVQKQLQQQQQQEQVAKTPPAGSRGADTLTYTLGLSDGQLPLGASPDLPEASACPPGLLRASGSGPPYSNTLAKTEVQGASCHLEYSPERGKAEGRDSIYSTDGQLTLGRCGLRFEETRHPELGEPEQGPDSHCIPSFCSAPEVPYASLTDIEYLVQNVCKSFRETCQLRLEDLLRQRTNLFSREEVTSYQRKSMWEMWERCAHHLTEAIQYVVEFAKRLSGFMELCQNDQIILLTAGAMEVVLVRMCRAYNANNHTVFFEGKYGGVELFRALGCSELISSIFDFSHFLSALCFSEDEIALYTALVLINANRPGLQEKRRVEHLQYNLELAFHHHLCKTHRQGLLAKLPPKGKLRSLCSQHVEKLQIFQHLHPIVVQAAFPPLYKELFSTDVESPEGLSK
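Drosophila S2 cells stably expressing Gal4-DBD/mouse RORγ fusion under metallothionein promoter plus UAS-luciferase; compound 1 h, then 700 uM CuSO4 induction for 20 h at ambient temperature; inhibition read as reduced luminescence.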
The depositor's hits bear a star; i = inactive; u = inconclusive; x = not tested or not shown; [ ] = remark or other dose. The call rests on the fitted dose curve; in most records, active means well fitted curve in the direction sought with a large enough effect; inconclusive means small, poorly fitted or top-dose-only effect, or another doubt; inactive means no such curve, though single readings can be large; an effect the other way counts as inactive or inconclusive. Potency means the concentration at half of the fitted maximal effect.

SMILES	TGFb SMAD3 inh	HepG2 viability	ATXN2 expr inh	ATXN viability	Gal4-VP16 FLuc	RORgamma inh
CCOC(=O)c1c(-c2ccc(C)o2)csc1NC(=S)NC(=O)c1ccccc1Br	-27%	-30%	9%	i	10µM*	7.9µM*
COc1ccc(C(=O)NC(=S)N2CCOCC2)cc1[N+](=O)[O-]	6%	3%	4%	i	2.8µM*	2.2µM*
FC(F)(F)c1ccccc1-c1cc(NCc2cccnc2)ncn1	x	x	x	x	7%	-16%
O=C(Nc1nnc(C2CC2)o1)c1ccc(S(=O)(=O)N2CCCc3ccccc32)cc1	u	-6%	16µM*	u	0.71µM*	0.32µM*
COc1cc(=O)n2c(c1C(=O)NCc1nccs1)CCN(Cc1ccccc1F)CC2	x	x	x	i	x	x
CN(C)c1ccc(NC(=S)c2ccc3ccccc3n2)cc1	-10%	-28%	x	i	u	6.3µM*
Cc1ccccc1NC(=S)NC(=O)C1CCCCC1	-28%	-7%	8%	i	u	4µM*
COc1ccc(-n2cc(C(=O)N(C)c3cc(C)ccc3OC)c3ccccc3c2=O)cc1	u	-35%	x	x	x	x
CCCN(CC1CC1)C(=S)NC(=O)c1ccc(S(=O)(=O)N2CCOCC2)cc1	16%	1%	4%	u	0.89µM*	0.35µM*
Cc1ccc(C)c(C2=NNC(=NCc3ccccc3)SC2)c1	-6%	9%	-29%	i	u	7.9µM*
COc1ccccc1NCC(=O)N/N=C/c1c(O)ccc2ccccc12	-1%	-48%	2.5µM*	i	2.8µM*	0.89µM*
CCc1ccc(S(=O)(=O)NC(=S)NC2CCCCC2)cc1	2%	-9%	-2%	i	5.6µM*	3.5µM*
COc1ccc(C(=O)C[n+]2ccc(Cl)c3ccc(Cl)cc32)cc1	0%	7%	x	x	x	x
Cc1ccc2ccc3ccc(C)nc3c2n1	u	-10%	u	u	0.56µM*	0.25µM*
O=C(Nc1ccccn1)c1ccc2ccccc2c1O	-3%	7%	58%	u	13µM*	u
NC(=O)CC(NC(=O)Cc1cccc2ccccc12)c1ccc(NC2CC3CCC2C3)c([N+](=O)[O-])c1 (centres undefined)	u	3.5µM*	u	u	-4%	12%
CCSC1=N/C(=C\c2ccc(C(=O)O)cc2)C(=O)S1	-9%	5%	-39%	u	11%	20%
Cc1ccc(/C=N/n2c(-c3ccco3)n[nH]c2=S)cc1	-14%	-17%	-21%	i	u	7.1µM*
CCOC(=O)c1c2c(n(Cc3ccccc3)c1C)C(=O)C(=O)c1ccccc1-2	u	-106%	19µM*	15µM*	x	x
CC1=C(C(=O)Nc2ccccc2F)C(c2ccsc2)C2=C(CC(C)(C)CC2=O)N1 (centres undefined)	-27%	-32%	x	i	-1%	26%
COC(=O)COc1ccc(S(=O)(=O)Nc2ccc(C(N)=O)cc2)cc1Cl	-26%	-2%	-9%	i	0%	-15%
O=c1c2c(nc3c(-c4cccc5ccccc45)c[nH]n13)CCC2	-6%	-50%	-16%	i	-8%	3%
CC(=O)NS(=O)(=O)c1ccc(NC(=O)C(Sc2ccccc2)c2ccccc2)cc1 (centres undefined)	3%	9%	-16%	i	-3%	11%
CCOc1ccc(-c2noc(CCC(=O)O)n2)cc1	-16%	-19%	u	i	1.4µM*	0.35µM*
CCOC(=O)c1ccc(NC(=O)c2nc[nH]c2C(=O)N[C@H](C)CO)cc1	-1%	-3%	5%	i	x	x
SMILES	TGFb SMAD3 inh	HepG2 viability	ATXN2 expr inh	ATXN viability	Gal4-VP16 FLuc	RORgamma inh
CCn1cc(/C=N/NC(=O)COc2cccc3cccnc23)c2ccccc21	-1%	-39%	1%	i	-11%	34%
CC(=O)Nc1ccc(C(=O)N/N=C/c2ccccc2OCc2ccccc2)cc1	39%	0%	-12%[11.3 µM]	u	-5%	34%
O=C(/C=C\Nc1cccc(F)c1)c1ccc2c(c1)OCO2	-7%	-39%	4%	i	10µM*	u
Nc1[nH]c(=S)nc2nnsc12	-7%	-7%	x	x	x	x
NNc1ncnc2scc(-c3ccc(Cl)cc3)c12	-39%	-30%	16µM*	i	u	u
COc1ccc(-c2nnc(NC(=O)c3ccc(S(=O)(=O)N4CCCc5ccccc54)cc3)o2)cc1	u	-3%	u	i	0.5µM*	0.28µM*
COc1cc(=O)n2c(c1C(=O)NC(C)c1ccco1)CCN(Cc1cc(C)ccc1C)CC2 (centres undefined)	x	x	x	i	x	x
CN(C)c1nc(N)nc(-c2cccnc2)n1	2%	33%	2%	i	2%	-11%
CC(C)(C)c1nnc(NC(=O)C2CCN(c3ncccn3)CC2)s1	-2%	-9%	13%	i	1%	7%
Cc1ccsc1/C=N/n1c(-c2ccco2)n[nH]c1=S	10%	2%	-9%	i	-23%	-71%
COc1ccccc1N(CC(=O)NCCSc1ccccc1)S(=O)(=O)c1ccc(C)cc1	u	-19%	-16%	i	x	x
O=C(/C=C/c1ccccc1)NC(=S)Nc1cccnc1	3%	-18%	-3%	i	-6%	7.1µM*
Cc1ccc(SCCNC(=S)Nc2ccccc2)cc1	u	-36%	10%	i	1µM*	0.79µM*
COc1ccc(C(=O)CN2C(=O)c3ccccc3S2(=O)=O)cc1Br	-14%	-50%	u	u	-17%	0%
COc1ccc(/C=C/C(=O)c2ccc(NC(=O)c3cccs3)cc2)cc1OC	0%	-41%	18%	i	-20%	2.5µM*
O=C(Cc1ccccc1)NCC1CCCO1 (centres undefined)	3%	8%	-1%	i	-7%	-34%
COc1ccc(CNC(=O)c2ccc3c(c2)nc2n3CCCCC2)c(OC)c1	15%	-17%	x	x	x	x
Cc1ccc2nc(-c3ccc(NS(C)(=O)=O)cc3)cc(-c3ccccc3)c2c1	u	-97%	-16%	i	22µM*	u
CCOC(=O)c1ccc(NC(=O)N2CCOc3ccccc32)cc1	5%	-3%	x	x	x	x
c1ccc(OCCn2c(-c3ccco3)nc3ccccc32)cc1	-1%	-7%	11%	i	1%	11µM*

Assay outcomes: PubChem BioAssay, National Center for Advancing Translational Sciences (NCATS)
